In the supplement of paper PMC4188521:

These targets were tested with CCc1cnn2c(NCc3ccc[n+]([O-])c3)cc(N3CCCC[C@H]3CCO)nc12 [dinaciclib] (assay: cell viability remaining relative to DMSO control; higher = less cytotoxic (more viable cells)). Conditions: 100 nM; 24 h.
How it was run: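 Remaining viability is reported relative to DMSO-treated control wells, as a percentage of the DMSO control, using CellTiter-Glo ATP luminescence. Solid tumour cell lines from commercial cell banks were treated with 100 nM of the test compound for 24 hr, with final DMSO ≤0.2%. Results are averaged over 2–6 plates with triplicate wells on each plate.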
Target H1703 has a cell viability remaining of 5.5%.
Target SW1783 has a cell viability remaining of 72.9%.
In the case of H1793, the cell viability remaining is reported as 91.3%.
HEC1B was tested, and the cell viability remaining was 94.1%.
H1838 was tested, and the cell viability remaining was 90.6%.
With CAL27 the cell viability remaining was 11.2%.
Work on H146 yielded a cell viability remaining of 86.5%.
Target HCC1187 has a cell viability remaining of 21.6%.
A204 gave a cell viability remaining of 40.8%.
Target MESSA has a cell viability remaining of 33.4%.
For COLO684, the cell viability remaining was 85.6%.
Target 2313287 has a cell viability remaining of 65.6%.
Target RL952 has a cell viability remaining of 33.4%.
CFPAC1 showed a cell viability remaining of 85.5%.
IGROV1 was tested, and the cell viability remaining was 103%.
In the case of 59M, the cell viability remaining is reported as 73.2%.
CALU1 gave a cell viability remaining of 78.1%.
Work on H292 yielded a cell viability remaining of 51.5%.
For HLE, the cell viability remaining was 37.7%.
Work on SW1573 yielded a cell viability remaining of 99%.
SCC25 was tested, and the cell viability remaining was 20.5%.
With CAOV3 the cell viability remaining was 42.2%.
MDAMB436 showed a cell viability remaining of 67.8%.
For LS513, the cell viability remaining was 55.8%.
For KURAMOCHI, the cell viability remaining was 121%.
Target A2780 has a cell viability remaining of 44.5%.
SW900 gave a cell viability remaining of 74.3%.
With HEC265 the cell viability remaining was 46.7%.
Target AU565 has a cell viability remaining of 39.3%.
In the case of H4, the cell viability remaining is reported as 34.1%.
YAPC gave a cell viability remaining of 56.3%.
OVCAR4 showed a cell viability remaining of 49.6%.
Target SW1417 has a cell viability remaining of 83.7%.
Target CORL23 has a cell viability remaining of 62.8%.
